Values joined by “and” are separate entries in the source; they are usually repeats but may differ in a detail not shown here. Equal entries are not always repeated. Out of some 5,500 compounds screened, about 2,000 (36%) were called active. Inconclusive results (about 18%) are left out. No stated cut-off is given here; in the data, active means normalized growth mostly below about 0.91 (no sharp cut-off); inconclusive means no clear call, values can overlap the other calls; inactive means mostly above about 0.92. The list shows a part of the results.
Assay: chemical genetic growth profiling, strain panel (AID 1159580);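 further: tested at 20 µM; growth read once vehicle control cultures reached saturation at 30 °C; 1 = growth at the plate median or of vehicle wells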
Conditions: S. cerevisiae deletion strains, growth OD

Measured: normalized growth

NCC(CC(=O)O)c1ccc(Cl)cc1 (configuration not stated)
inactive: locus YAL013W, strain DEP1, stronger effect = lower value 1.02 | locus YAL021C, strain ccr4, stronger effect = lower value 0.99 | locus YAL026C, strain drs2, stronger effect = lower value 0.997 | locus YAL030W, strain snc1, stronger effect = lower value 1 | locus YAL040C, strain CLN3, stronger effect = lower value 1.03 | locus YBL061C, strain skt5, stronger effect = lower value 1 | locus YBR009C, strain hhf1, stronger effect = lower value 0.968 | locus YBR021W, strain FUR4, stronger effect = lower value 1.04 | locus YBR023C, strain chs3, stronger effect = lower value 0.997 | locus YBR171W, strain sec66, stronger effect = lower value 1.01 | locus YBR229C, strain ROT2, stronger effect = lower value 1.01 | locus YBR231C, strain swc5, stronger effect = lower value 1.01 | locus YBR279W, strain paf1, stronger effect = lower value 0.994 | locus YCL011C, strain gbp2, stronger effect = lower value 0.992 | locus YCL016C, strain dcc1, stronger effect = lower value 0.976 | locus YCL029C, strain bik1, stronger effect = lower value 0.993 | locus YCL061C, strain MRC1 (second series), stronger effect = lower value 0.981 | locus YCL069W, strain vba3, stronger effect = lower value 0.994 | locus YCR088W, strain abp1, stronger effect = lower value 1 | locus YDL005C, strain med2, stronger effect = lower value 1 | locus YDL035C, strain GPR1, stronger effect = lower value 1.05 | locus YDL040C, strain nat1, stronger effect = lower value 0.995 | locus YDL074C, strain BRE1, stronger effect = lower value 1.03 | locus YDL101C, strain DUN1, stronger effect = lower value 1.01 | locus YDL185W, strain tfp1, stronger effect = lower value 0.993 | locus YDL192W, strain arf1, stronger effect = lower value 0.991 | locus YDR001C, strain nth1, stronger effect = lower value 0.995 | locus YDR069C, strain doa4, stronger effect = lower value 1.02 | locus YDR101C, strain arx1, stronger effect = lower value 0.979 | locus YDR137W, strain rgp1, stronger effect = lower value 0.98 | locus YDR150W, strain NUM1, stronger effect = lower value 1.01 | locus YDR159W, strain sac3, stronger effect = lower value 0.945 | locus YDR162C, strain NBP2, stronger effect = lower value 1.04 | locus YDR195W, strain ref2 0.995 | locus YDR297W, strain sur2, stronger effect = lower value 1.01 | locus YDR318W, strain mcm21, stronger effect = lower value 0.993 | locus YDR334W, strain swr1, stronger effect = lower value 1 | locus YDR335W, strain msn5, stronger effect = lower value 1 | locus YDR388W, stronger effect = lower value 0.99 | locus YDR392W, strain spt3, stronger effect = lower value 0.928 | locus YDR502C, strain sam2, stronger effect = lower value 0.991 | locus YEL003W, strain gim4, stronger effect = lower value 0.996 | locus YEL037C, strain rad23, stronger effect = lower value 0.998 | locus YEL061C, strain CIN8 (second series), stronger effect = lower value 1.01 | locus YEL061C, strain CIN8, stronger effect = lower value 1.01 | locus YER002W, strain NOP16, stronger effect = lower value 0.992 | locus YER015W, strain faa2, stronger effect = lower value 1 | locus YER016W, strain bim1, stronger effect = lower value 0.975 | locus YER110C, stronger effect = lower value 0.978 | locus YER111C, strain swi4, stronger effect = lower value 0.989 | locus YER155C, strain BEM2 (second series), stronger effect = lower value 1.02 | locus YER155C, strain BEM2, stronger effect = lower value 1.02 | locus YER167W, strain BCK2, stronger effect = lower value 1.02 | locus YFR010W, strain ubp6, stronger effect = lower value 1.01 | locus YGL078C, strain dbp3, stronger effect = lower value 0.984 | locus YGL086W, strain mad1, stronger effect = lower value 0.988 | locus YGL167C, strain pmr1, stronger effect = lower value 0.99 | locus YGL173C, strain kem1, stronger effect = lower value 1 | locus YGL227W, strain vid30, stronger effect = lower value 1 | locus YGL240W, strain doc1, stronger effect = lower value 1.03 | locus YGL248W, strain PDE1, stronger effect = lower value 1.02 | locus YGL253W, strain hxk2, stronger effect = lower value 0.966 | locus YGR078C, strain PAC10, stronger effect = lower value 1.01 | locus YGR135W, strain pre9, stronger effect = lower value 0.987 | locus YGR229C, strain SMI1, stronger effect = lower value 0.955 | locus YGR252W, strain gcn5, stronger effect = lower value 0.966 | locus YHR013C, strain ard1, stronger effect = lower value 0.982 | locus YHR027C, strain rpn1, stronger effect = lower value 0.98 | locus YHR030C, strain SLT2, stronger effect = lower value 1.01 and 1.05 | locus YHR079C, strain IRE1 (second series), stronger effect = lower value 0.984 | locus YHR079C, strain IRE1, stronger effect = lower value 1.06 | locus YHR094C, strain hxt1, stronger effect = lower value 0.985 | locus YHR129C, strain ARP1, stronger effect = lower value 1.01 | locus YHR142W, strain chs7, stronger effect = lower value 0.958 | locus YHR200W, strain rpn10, stronger effect = lower value 0.987 | locus YIL066C, strain RNR3, stronger effect = lower value 1.04 | locus YIL073C, strain SPO22, stronger effect = lower value 0.986 | locus YIL125W, strain kgd1, stronger effect = lower value 0.977 | locus YIR030C, strain dcg1, stronger effect = lower value 1 | locus YJL092W, strain hpr5, stronger effect = lower value 1.01 | locus YJL095W, strain BCK1 (second series), stronger effect = lower value 1 | locus YJL095W, strain BCK1, stronger effect = lower value 1.01 and 1.06 | locus YJL115W, strain asf1, stronger effect = lower value 1.02 | locus YJL129C, strain trk1, stronger effect = lower value 1 | locus YJL134W, strain LCB3, stronger effect = lower value 1.01 | locus YJL154C, strain vps35, stronger effect = lower value 0.991 | locus YJL164C, strain tpk1, stronger effect = lower value 0.975 | locus YJL166W, strain qcr8, stronger effect = lower value 1.01 | locus YJL168C, strain set2, stronger effect = lower value 0.994 | locus YJL187C, strain SWE1 (second series), stronger effect = lower value 1.01 | locus YJR043C, strain POL32, stronger effect = lower value 1.03 | locus YJR066W, strain TOR1, stronger effect = lower value 0.996

Reference: PubChem BioAssay AID1159580 (chemical genetic matrix, 2015)
